These results are taken from PMC5540273 (PLoS ONE, 2017).

Structures are written as SMILES.
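Also: KINOMEscan kinase panel screen.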

The first test concerns T1, DRAK1.
T1 construct: gene STK17A
The settings on record: concentration: 1 μM, replicates: in singlicate; n = 1.
Consider `COc1cc(Nc2nccc(N3CCC(NC(=O)Nc4cc(C)ccc4C)C3)n2)cc(OC)c1OC` (stereo not shown) [GSK1379762], for which the “%Inh” value is 0%.

On to `COC(=O)c1c(-c2ccccc2)c2cc(OC)ccc2c(=O)n1Cc1ccccc1`, for which the “%Inh” value turned out to be 0%.

In the case of `Cc1c(Cn2ccn3c(=O)cc(N4CCOCC4)nc23)cccc1C(F)(F)F` [GSK2289044], the “%Inh” value came to 0%.

For `Cl.Oc1ccc(-c2nc(-c3ccccc3)[nH]c2-c2ccncc2)cc1` [SB-428218], the “%Inh” value is given as 0%.

Take `CC1=C(C(=O)Nc2cc3cn[nH]c3cc2F)C(c2ccc(C(F)(F)F)cc2)CC(=O)N1` (stereo not shown) [GSK429286]: the “%Inh” value turned out to be 0%.

Consider `CCCc1ccc(S(=O)(=O)NC2CCN(c3ccnc(Nc4ccc(F)cc4)n3)C2)cc1` (stereo not shown) [GSK1379715], for which the “%Inh” value is on record as 0%.

For the molecule `Cc1ccc(NC(=O)Nc2cccc(Cl)c2)cc1-c1ccc(C(=O)Nc2ccncc2)cc1` [GSK1398468], the “%Inh” value amounted to 0%.

Turning to `O=S(=O)(c1ccc(-c2ccnc3[nH]ccc23)cc1)N1CCCC1` [GSK846226], the “%Inh” value turned out to be 73%.

For `Cn1ccc2ncnc(Oc3ccc(NC(=O)Nc4ccccc4)cc3)c21`, the “%Inh” value amounted to 0%.

For `CCn1c(-c2ccccn2)nc2cnccc21` [SB-736398], the “%Inh” value is reported as 5%.

As to `CC(=O)Nc1nc2cnc(Nc3cc(NC(=O)c4cccc(CCC#N)c4)ccc3C)nc2s1`, the “%Inh” value stood at 0%.

Take `Cc1cccc(-c2nc(C)cc(Nc3ccncc3)n2)n1` [GSK257997]: the “%Inh” value was 12%.

`CS(=O)(=O)c1ccc(-c2c(-c3ncn[nH]3)sc(N3CCOCC3)c2C#N)cc1`: the “%Inh” value amounted to 8%.

For `Cc1c(O)cccc1Nc1ccnc2ccc(C(F)(F)F)cc12.Cl` [GW466413], the “%Inh” value came out at 14%.

As for `O=C(Nc1ccc2c(c1)OCO2)NC1CCN(c2ccnc(Nc3ccc(F)cc3)n2)C1` (stereo not shown) [GSK1379724], the “%Inh” value is given as 0%.

Take `Cl.c1ccc(-c2n[nH]cc2-c2ccnc(-c3ccc(CN4CCOCC4)cc3)c2)nc1` [GW776245]: the “%Inh” value turned out to be 0%.

As to `Cc1ccc(NC(=O)Nc2cc(C(C)(C)C)nn2-c2ccccc2)cc1` [GSK1014915], the “%Inh” value is reported as 0%.

The next test relates to T2, DRAK2.
T2 construct: gene STK17B
The conditions noted are these: concentration: 1 μM, replicates: in singlicate; n = 1.
For `Cc1cccc(-c2nc(Nc3cccc(C(N)=O)c3)c3ccccc3n2)n1` [GW876019], the “%Inh” value amounted to 28%.

Consider `CC(C)(C)c1ccc(C(=O)Nc2cn3cc(-c4cccnc4)ccc3n2)cc1`, for which the “%Inh” value is given as 5%.

As to `Clc1cc(Cl)cc(Nc2ccnc(Nc3cc(Cl)cc(Cl)c3)n2)c1` [GSK175726], the “%Inh” value worked out at 6%.

Regarding `COc1ccc(CNC(=O)NC2CCN(c3ccnc(Nc4cc(OC)c(OC)c(OC)c4)n3)C2)cc1` (stereo not shown) [GSK1379748], the “%Inh” value is recorded as 0%.

On to `Fc1cccc(COc2nnc(-c3ccc4c(c3)CCO4)o2)c1`, for which the “%Inh” value stood at 33%.

For `CN1C(=O)C(Nc2ccc(Cl)c(C(=O)O)c2)=C(c2ccc(Cl)cc2)C1=O` [SB-404290], the “%Inh” value is given as 0%.

In the case of `Cn1cncc1-c1ccc2ncnc(Nc3ccc(OCc4ccccc4)cc3)c2c1` [GW320571], the “%Inh” value is given as 0%.

As for `Nc1ncnc2[nH]c(-c3ccccc3)nc12` [AH5015], the “%Inh” value amounted to 0%.

For the molecule `Cc1nnc(-c2ccc3occ(-c4ccc(S(C)=O)cc4)c3c2)[nH]1` (stereo not shown), the “%Inh” value was found to be 41%.

For the molecule `Fc1cc(Cl)ccc1Nc1ccnc2cc(I)ccc12` [GW551191], the “%Inh” value was found to be 0%.

With `CC(C)(C)c1ccc(C(=O)Nc2cn3cc(Cl)ccc3n2)cc1`, the “%Inh” value was 20%.

`C[C@@H]1CCCCN1c1cc(-c2ccc3c(N)n[nH]c3c2)nc(N)n1` [GSK2258759]: the “%Inh” value is 0%.

Consider `Cc1cccc(-c2nc(Nc3ccc4[nH]ncc4c3)c3ccccc3n2)n1` [GW857175], for which the “%Inh” value was found to be 10%.

For the molecule `Cc1cccc(-c2cc(Nc3ccncc3)c3ccccc3n2)n1` [GSK223675], the “%Inh” value is recorded as 0%.

For `COc1cc2nccc(Nc3ccc(NC(=O)c4ccc(C)cc4)c(O)c3)c2cc1OC.Cl` [GW440132], the “%Inh” value stood at 0%.

`COc1cc(Nc2nccc(N3CCC(NC(=O)Nc4cc(C)ccc4C)C3)n2)cc(OC)c1OC` (stereo not shown) [GSK1379762]: the “%Inh” value was 0%.

On to `COC(=O)c1c(-c2ccccc2)c2cc(OC)ccc2c(=O)n1Cc1ccccc1`, for which the “%Inh” value turned out to be 22%.

Turning to `Cc1c(Cn2ccn3c(=O)cc(N4CCOCC4)nc23)cccc1C(F)(F)F` [GSK2289044], the “%Inh” value is 0%.

`Cl.Oc1ccc(-c2nc(-c3ccccc3)[nH]c2-c2ccncc2)cc1` [SB-428218]: the “%Inh” value is 0%.

For the molecule `CC1=C(C(=O)Nc2cc3cn[nH]c3cc2F)C(c2ccc(C(F)(F)F)cc2)CC(=O)N1` (stereo not shown) [GSK429286], the “%Inh” value was 12%.

With `CCCc1ccc(S(=O)(=O)NC2CCN(c3ccnc(Nc4ccc(F)cc4)n3)C2)cc1` (stereo not shown) [GSK1379715], the “%Inh” value is listed as 0%.

As for `Cc1ccc(NC(=O)Nc2cccc(Cl)c2)cc1-c1ccc(C(=O)Nc2ccncc2)cc1` [GSK1398468], the “%Inh” value is 0%.

For `O=S(=O)(c1ccc(-c2ccnc3[nH]ccc23)cc1)N1CCCC1` [GSK846226], the “%Inh” value was determined as 0%.

For the molecule `Cn1ccc2ncnc(Oc3ccc(NC(=O)Nc4ccccc4)cc3)c21`, the “%Inh” value came to 0%.

`CCn1c(-c2ccccn2)nc2cnccc21` [SB-736398]: the “%Inh” value turned out to be 8%.

For `CC(=O)Nc1nc2cnc(Nc3cc(NC(=O)c4cccc(CCC#N)c4)ccc3C)nc2s1`, the “%Inh” value was found to be 0%.

Turning to `Cc1cccc(-c2nc(C)cc(Nc3ccncc3)n2)n1` [GSK257997], the “%Inh” value was 0%.

Turning to `CS(=O)(=O)c1ccc(-c2c(-c3ncn[nH]3)sc(N3CCOCC3)c2C#N)cc1`, the “%Inh” value is 0%.

As for `Cc1c(O)cccc1Nc1ccnc2ccc(C(F)(F)F)cc12.Cl` [GW466413], the “%Inh” value is 0%.

For `O=C(Nc1ccc2c(c1)OCO2)NC1CCN(c2ccnc(Nc3ccc(F)cc3)n2)C1` (stereo not shown) [GSK1379724], the “%Inh” value came out at 0%.

Regarding `Cl.c1ccc(-c2n[nH]cc2-c2ccnc(-c3ccc(CN4CCOCC4)cc3)c2)nc1` [GW776245], the “%Inh” value was 20%.

`Cc1ccc(NC(=O)Nc2cc(C(C)(C)C)nn2-c2ccccc2)cc1` [GSK1014915]: the “%Inh” value was found to be 1%.
